For 31 compounds, Potency and outcome results are on record in PubChem BioAssay (Tox21).

Test [1] has as its target Peroxisome proliferator-activated receptor delta (Homo sapiens) (UniProt Q03181). The test can be described thus: qHTS assay to identify small molecule agonists of the peroxisome proliferator-activated receptor delta (PPARd) signaling pathway (AID 743212; calls by dose curve; further: potency means the concentration at half of the fitted maximal effect). The note with it: HEK293H PPARd-UAS-bla, beta-lactamase FRET ratio, 17 h; series mostly up to 62.6 µM. Put shortly:
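Tox21 library screened in GeneBLAzer PPARd UAS-bla HEK293H cells. After compound treatment at 37 C, a FRET-based beta-lactamase substrate was applied for 2 h and fluorescence recorded.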

Test [2] is described as follows: qHTS assay to identify small molecule antagonists of the peroxisome proliferator-activated receptor delta (PPARd) signaling pathway - cell viability counter screen (AID 743213). Further: nearly all actives have a fitted effect of over 50% in size. The note with it: PPARd-bla HEK293H viability, CellTiter-Glo luminescence, 17 h; series mostly up to 62 µM. Put shortly: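 Viability counter-screen, qHTS format: PPARd-bla HEK293H, L165041 300 nM final, 17 h compound exposure at 37 C, CellTiter-Glo luminescence after 30 min RT.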
Background: Quantitative high-throughput screening tests each substance at several concentrations.

Test [3] in a line: qHTS assay to identify small molecule antagonists of the farnesoid-X-receptor (FXR) signaling pathway - cell viability counter screen (AID 743221; active means well fitted cell-killing curve with a large enough effect in the repeat runs, not every such curve was filed as active; further: nearly all actives have a fitted effect of over 50% in size; further: potency means the concentration at half of the fitted maximal effect). The settings on record: FXR-bla HEK293T viability, CellTiter-Glo luminescence, 16 h; series mostly up to 62.6 µM. Put shortly: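 Here viability was scored by luminescence after CellTiter-Glo addition to wells already read for beta-lactamase. Prior treatment: compound plus CDCA (50 uM final), 16 h, 37 C, HEK 293T FXR-bla cells.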

The target in test [4] is Vitamin D3 receptor (Homo sapiens) (UniProt P11473). The test can be described thus: qHTS assay to identify small molecule agonists of the vitamin D receptor (VDR) signaling pathway (AID 743222; calls by dose curve). The note with it: HEK293T VDR-UAS-bla, beta-lactamase FRET ratio, 16 h; series mostly up to 63.5 µM. Put shortly:
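Cells carrying a VDR-driven beta-lactamase reporter are seeded at 2,000 per well and rested 4 h. Compounds in DMSO are added for 16 h at 37C, and FRET substrate fluorescence is measured after 2 h at room temperature.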

Test [5] has as its target Bile acid receptor (Homo sapiens) (UniProt Q96RI1). The test can be described thus: qHTS assay to identify small molecule antagonists of the farnesoid-X-receptor (FXR) signaling pathway (AID 743217; active means well fitted inhibition curve with a large enough effect in the signal ratio in the repeat runs, not every such curve was filed as active; the % refers to the signal ratio). The note with it: HEK293T FXR-UAS-bla, beta-lactamase ratio, CDCA-stimulated, 16 h; series mostly up to 62.6 µM. Put shortly: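 Cells carrying a UAS-driven beta-lactamase reporter (GeneBLAzer FXR-UAS-bla HEK 293T) were plated and rested 5 h at 37 °C. Compounds in DMSO were added alongside chenodeoxycholic acid agonist at 50 uM final and left 16 h at 37 °C before FRET substrate readout.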

The nature of test [6]: qHTS assay to identify small molecule agonists of the farnesoid-X-receptor (FXR) signaling pathway - cell viability counter screen (AID 743218). Further: nearly all actives have a fitted effect of over 45% in size. Further: potency means the concentration at half of the fitted maximal effect. The note with it: FXR-bla HEK293T viability, CellTiter-Glo luminescence, 16 h; series mostly up to 62.6 µM. Put shortly:
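Cells were seeded, left 5 h at 37 C and 5% CO2, then dosed with compound in DMSO for 16 h. After the beta-lactamase FRET read, CellTiter-Glo was added and luminescence measured 30 min later.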

Test [7] concerns the target Peroxisome proliferator-activated receptor delta (Homo sapiens) (UniProt Q03181). The test can be described thus: qHTS assay to identify small molecule antagonists of the peroxisome proliferator-activated receptor delta (PPARd) signaling pathway (AID 743215; active means well fitted inhibition curve with a large enough effect in the signal ratio in the repeat runs, not every such curve was filed as active; the % refers to the signal ratio;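 further: cells stimulated with agonist L165041 at 300 nM final during compound exposure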). The note with it: HEK293H PPARd-UAS-bla, beta-lactamase FRET ratio, antagonist, 17 h; series mostly up to 62 µM. Put shortly:
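Cells: HEK293H with a UAS-driven beta-lactamase reporter responsive to PPARd. Compounds were co-added with L165041 (300 nM, final) and incubated 17 h at 37 C before a 2 h room-temperature FRET substrate step and fluorescence reading.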

Test [8] deals with Bile acid receptor (Homo sapiens) (UniProt Q96RI1). The test can be described thus: qHTS assay to identify small molecule agonists of the farnesoid-X-receptor (FXR) signaling pathway (AID 743220; active means well fitted activation curve with a large enough effect in the signal ratio in the repeat runs, not every such curve was filed as active; the % refers to the signal ratio). The settings on record: HEK293T FXR-UAS-bla, beta-lactamase FRET ratio, 16 h; series mostly up to 62.6 µM. Put shortly: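 FXR-UAS-bla HEK 293T cells carrying a UAS-driven beta-lactamase reporter were plated for 5 h at 37C/5% CO2, then exposed to DMSO-dissolved Tox21 10K compounds for 16 h at 37C. A LiveBLAzer B/G FRET substrate was loaded for 2 h at room temperature before fluorescence reading.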
Bile acid receptor (Homo sapiens), sequence (Q96RI1 whole entry, looked up): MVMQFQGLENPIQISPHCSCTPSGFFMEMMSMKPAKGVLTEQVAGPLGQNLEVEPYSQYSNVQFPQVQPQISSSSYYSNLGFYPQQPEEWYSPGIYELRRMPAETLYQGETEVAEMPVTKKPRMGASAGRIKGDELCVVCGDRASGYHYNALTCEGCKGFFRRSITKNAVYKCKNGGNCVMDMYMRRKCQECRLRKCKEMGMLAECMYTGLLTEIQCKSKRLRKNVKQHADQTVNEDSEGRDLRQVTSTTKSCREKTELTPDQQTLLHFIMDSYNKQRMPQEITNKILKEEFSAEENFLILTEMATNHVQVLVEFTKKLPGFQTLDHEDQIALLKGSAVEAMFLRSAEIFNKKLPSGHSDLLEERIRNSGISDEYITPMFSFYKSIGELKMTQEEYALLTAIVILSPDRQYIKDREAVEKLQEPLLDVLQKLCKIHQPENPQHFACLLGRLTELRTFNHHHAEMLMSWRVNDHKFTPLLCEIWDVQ

The target in test [9] is Vitamin D3 receptor (Homo sapiens) (UniProt P11473). Put plainly: qHTS assay to identify small molecule antagonists of the vitamin D receptor (VDR) signaling pathway (AID 743223; active means well fitted inhibition curve with a large enough effect in the signal ratio in the repeat runs, not every such curve was filed as active; the % refers to the signal ratio). The note with it: VDR-UAS-bla HEK293T, beta-lactamase FRET ratio, 16 h; series mostly up to 61 µM. Put shortly:
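Inhibition of agonist-driven VDR signalling is scored in VDR-bla cells: 3 nM final 1alpha,25-dihydroxyvitamin D3 plus compound, 16 h at 37C, then beta-lactamase detection by FRET substrate fluorescence after 2 h.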

Inconclusive results are not listed. Calls of active or inactive are those of the source. Unless noted, the call rests on the fitted dose curve; in most records, active means well fitted curve in the direction sought with a large enough effect in the repeat runs; inconclusive means weak or mixed curves; inactive means no such curve, though single readings can be large; an effect the other way counts as inactive or inconclusive.

Peroxisome proliferator-activated receptor delta (Homo sapiens), sequence (Q03181 whole entry, looked up): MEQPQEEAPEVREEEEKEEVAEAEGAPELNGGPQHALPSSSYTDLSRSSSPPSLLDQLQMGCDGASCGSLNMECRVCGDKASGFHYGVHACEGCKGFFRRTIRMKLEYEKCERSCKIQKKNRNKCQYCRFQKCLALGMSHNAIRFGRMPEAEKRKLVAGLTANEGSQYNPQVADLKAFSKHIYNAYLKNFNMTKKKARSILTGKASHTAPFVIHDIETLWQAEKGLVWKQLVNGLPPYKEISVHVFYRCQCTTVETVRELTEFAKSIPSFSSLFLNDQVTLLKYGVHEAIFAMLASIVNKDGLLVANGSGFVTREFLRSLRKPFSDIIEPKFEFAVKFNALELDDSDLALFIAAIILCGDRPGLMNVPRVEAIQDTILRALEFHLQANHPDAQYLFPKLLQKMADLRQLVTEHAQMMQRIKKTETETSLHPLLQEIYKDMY
Vitamin D3 receptor (Homo sapiens), sequence (P11473 whole entry, looked up): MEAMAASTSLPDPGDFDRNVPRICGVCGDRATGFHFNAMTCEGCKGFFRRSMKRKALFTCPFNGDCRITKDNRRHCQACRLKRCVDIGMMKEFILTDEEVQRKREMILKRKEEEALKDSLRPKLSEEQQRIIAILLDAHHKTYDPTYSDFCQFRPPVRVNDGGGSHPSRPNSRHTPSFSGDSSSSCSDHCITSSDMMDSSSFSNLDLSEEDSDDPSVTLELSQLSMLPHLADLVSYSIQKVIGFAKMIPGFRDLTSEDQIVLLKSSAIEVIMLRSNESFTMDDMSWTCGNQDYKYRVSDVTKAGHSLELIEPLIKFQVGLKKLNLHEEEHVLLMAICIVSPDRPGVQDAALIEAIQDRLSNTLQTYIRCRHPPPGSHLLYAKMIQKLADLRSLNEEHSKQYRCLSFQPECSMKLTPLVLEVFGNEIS

Consider `CC(=O)c1cc(C(C)(C)C)cc2c1CCC2(C)C`, for which the Potency entry in test [1], in test [2], in [3] and in test [4] was “inactive” each time.
For `CCCCCCCCCCCCCCC(Br)C(=O)O` (stereo unspecified), the Potency in test [1] was 13.8 µM (active); in test [6], 21.9 µM (active). For the same compound, the Potency entry in [5] is “inactive”.
As to `Oc1c(Cl)c(Cl)cc(Cl)c1Cl`, the Potency entry in test [7] was “inactive”.
For the compound `CC(C)(O)c1cnn2c(-c3ccc(F)c(-c4c(F)cccc4C#N)c3)cnc2n1`, the Potency entry in [2] is “inactive”.
With `CC(=O)/C=C/c1ccc2c(c1)OCO2`, the Potency entry in test [2], in test [6] and in test [3] was “inactive” throughout. The result in test [8] was inactive.
On to `O=S(=O)(c1ccc(Cl)cc1)c1ccc(Cl)cc1`, for which the Potency result in test [3] and in [4] was “inactive” throughout.
On to `Nc1ccc(Cc2ccc(N)c(Cl)c2)cc1Cl`, for which the Potency entry in test [3] is “inactive”.
On to `C=CCC1=C(C)C(OC(=O)C2C(C=C(C)C)C2(C)C)CC1=O` (stereo unspecified), for which the results for the Potency in test [6] and in test [3] were 51.9 µM (active) and 46.3 µM (active), respectively.
As to `O=c1[nH]c2ccccc2n1CCCN1CCC(n2c(=O)[nH]c3cc(Cl)ccc32)CC1`, the Potency result in test [3] was “inactive”.
Turning to `CCCSP(=O)(OCC)SCCC`, in [8], the result was inactive. In addition, the Potency entry in test [4] was “inactive”.
Take `COc1ccc(N)cc1N`: the Potency entry in test [1], in test [6], in test [3] and in test [4] was “inactive” in each case.
As for `CC1(C)CC/C(=C/c2ccc(Cl)cc2)C1(O)Cn1cncn1` (stereo unspecified), the Potency entry in test [3] and in [9] was “inactive” in each case.
Take `CC(=O)C(Cl)(Cl)Cl`: the Potency entry in test [5], in [6] and in test [3] was “inactive” each time.
`Cc1cc(N=Nc2ccccc2C)ccc1N`: the Potency result in test [2], in test [7], in test [6] and in test [3] was “inactive” throughout. For the same compound, the result in [8] was inactive.
For the compound `CC(C)Oc1cccc(NC(=O)c2ccccc2C(F)(F)F)c1`, the Potency result in test [3] and in [4] was “inactive” throughout.
On to `Cc1cc(C)cc(OP(=O)(Oc2cc(C)cc(C)c2)Oc2cc(C)cc(C)c2)c1`, for which the Potency entry in test [6], in test [3] and in test [4] was “inactive” each time. For the same compound, in test [8], the result was inactive.
In the case of `Cc1cc(C(F)(C(F)(F)F)C(F)(F)F)ccc1NC(=O)c1cccc(I)c1C(=O)NC(C)(C)CS(C)(=O)=O`, the Potency result in [5], in [6] and in [3] was “inactive” in each case.
As to `CCOP(=O)(NC(C)C)Oc1ccc(SC)c(C)c1` (stereo unspecified), the Potency result in test [6], in test [3] and in test [4] was “inactive” in each case.
In the case of `CCOP(=S)(OCC)OC(Cl)C(Cl)(Cl)Cl` (stereo unspecified), the Potency result in test [1], in test [7], in test [6], in test [3] and in test [4] was “inactive” in each case.
Consider `N#C/C=C/C#N`, for which the Potency result in test [2] and in test [3] was “inactive” in each case. The Potency in [6] was 51.3 µM (active).
Consider `O=C1NCN(c2ccccc2)C12CCN(CC1COc3ccccc3O1)CC2` (stereo unspecified), for which the Potency entry in [1], in [3] and in test [4] was “inactive” each time.
With `O=[N+]([O-])c1cc([N+](=O)[O-])c2ccccc2c1`, the Potency result in test [2] and in test [3] was “inactive” each time.
Consider `CNC(C)Cc1ccc2c(c1)OCO2` (stereo unspecified), for which the Potency entry in [6] and in [4] was “inactive” each time.
With `CC(=O)O[C@H]1CC[C@@]2(C)C(=CC[C@@H]3[C@@H]2CC[C@]2(C)C(=O)CC[C@@H]32)C1`, the Potency result in test [2], in test [5], in test [6] and in [3] was “inactive” each time.
Take `O=[N+]([O-])c1c2ccccc2cc2ccccc12`: the Potency entry in [6] was “inactive”.
For `Oc1c(Br)c(Br)c(Br)c(Br)c1Br`, the outcome in test [8] was inactive.
For the compound `CCOC(=O)C1(c2ccccc2)CCN(CCC(C#N)(c2ccccc2)c2ccccc2)CC1`, the Potency entry in test [2], in test [6] and in test [3] was “inactive” throughout. Besides, the outcome in [8] was inactive.
Take `O=c1oc2ccccc2c(O)c1Cc1c(O)c2ccccc2oc1=O`: the outcome in test [8] was inactive.
Consider `CC1(C)[C@H](C(=O)O[C@H](C#N)c2cccc(Oc3ccccc3)c2)[C@@H]1/C=C(\Cl)C(F)(F)F`, for which the Potency entry in [1] and in [6] was “inactive” throughout. Also, the outcome in [8] was inactive.
Turning to `CSCCCN=C=S`, the Potency entry in test [2], in test [3] and in [4] was “inactive” throughout.
For the compound `CCC(C)c1cc([N+](=O)[O-])cc([N+](=O)[O-])c1OC(=O)C=C(C)C` (stereo unspecified), in test [8], the outcome was inactive. In test [3], the Potency result is “inactive”.
